Laboratory results taken from paper PMC12864922, “TDP-43 directly inhibits mRNA accumulation in neurites through modulation of mRNA stability”.
Whole data set: some 9,900 sequences, median “r (bound/input frequency ratio)” near 0.7, cut for the highest 2% near 6.5. Many of the other results were omitted from the sample, so the highest values are more common in it than they were.

B1: ENSMUSG00000031028.241|Tub (ssRNA)
RNA: GGGAGUUCUACAGUCCGACGAUCGCUUCGAUAUCCGCAUGCUAGGUUCUGGGGCUGGGCUUGGACACGCCCUCCAUUGGGAUGGCACCACUCAUCUGGUGGGCUUGGGAACUCCAAGCUCUUGCCUGUGUGCCAUCUGUGAGAAGCUUCUUGGAGCUGAGACACCAGAGGGAAGCAAAGAGCAUUUAGACAUUGCUUUUUGCUUUGAAAUAGAUAUGUUUGGAAACGCUAAGUAGAAGUUUAAAAAGUAGAGUCAUGUAGAGUCAUGCUUUGAAUAUGUGGGUCAUGCUUUAGAUAUGAAGAGCUCUUGCGGUCGCACUAGUGUGGAAUUCUCGGGUGUCAAGG
B2: ENSMUSG00000061578.211|Ksr2 (ssRNA)
RNA: GGGAGUUCUACAGUCCGACGAUCGCUUCGAUAUCCGCAUGCUAUGACACAAGAGGCAAAGCUGUCCCUAAGCAGAGAAUUAGCAGGGUUAGCCAGACAGCAAAAUCCAUGUAAACAUACAAAACCACCCCCCCUUUUUGAGUGGCCCUAUUGGAUGUACACACUAGGACCAAGCACGGGUCCAAAGCAGGAAGACUGAUUGACAGUAGUCACACUUCUAGAGAGAUGUACCCCAUGACACUUUCAAGUCUUUUCAGAACCUUCUCACCCCUUUGCAAAGCUCUUGCCGUCUGCACCCGGGACCCUCUUGCGGUCGCACUAGUGUGGAAUUCUCGGGUGUCAAGG
B3: ENSMUSG00000090935.117|Synj2bp (ssRNA)
RNA: GGGAGUUCUACAGUCCGACGAUCGCUUCGAUAUCCGCAUGCUAUUUGCCCUCACCAUGGUAGCAGUUUGGGCCUUCGUGAGAUACCGAAAGCAGCUUUGAAAUGCUUGCUGUCUUCCAGUGUGUCCAAUGAACUCUCUCUCUCACUCACCAUCUCUGACAUCCUCCCAUAUUCUUUCUCCUCCACAUAGCCAAUACAAGAUUUAAAGUGACUGCUUAUCACCCAAAACCCUGCUAUUCAAAAUCUCCUAUUCUAAUGGAAGAGUACAGGGGUUAUUUGAAGAAAAGCUGUGGUGGUGUGUGUGCUCUUGCGGUCGCACUAGUGUGGAAUUCUCGGGUGUCAAGG
B4: ENSMUSG00000061578.735|Ksr2 (ssRNA)
RNA: GGGAGUUCUACAGUCCGACGAUCGCUUCGAUAUCCGCAUGCUAUGUAUCAAGACCUUGGAGUUGUCUAAGGCUGUGGGUUUUAAAUACCUGCUGCAGGCCUCCCAUCUCUGGCUCUUUGUUUCCACUCUGGCCCAAGUUUGAGUCUCCAUAUGGGCCCUUCCUGUCCUCAUGCCCUGCCUGUCUUCAUUCCACCCAUCCACCCUCCUAAGGAUUGGUCUUGUUCCGAGAGUGAUCCUGGUAACGCCAAGCCUCCCUCUGCCCCUGUGUUGGCUUCUGUGACGGACUACCACACACCAAGAGGUCUCUUGCGGUCGCACUAGUGUGGAAUUCUCGGGUGUCAAGG

Each binder was assayed against TDP-43 (Homo sapiens, UniProt Q13148 1-414) (assay: RNA Bind-n-Seq with designed 260-mer pool; 25 mM Tris-HCl, 150 mM KCl, 3 mM MgCl2, BSA (printed 500 mg/mL), 20 units/mL SUPERase IN; pH not stated; 500 nM RNA pool, 1 h, 4 C; TDP-43 5, 50, 500 nM; high values mean tight binding). Conditions: protein: recombinant; tags: SBP (GST cleaved off with PreScission; pGEX-GST-SBP).
Procedure, shortened: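 In 25 mM Tris-HCl, 150 mM KCl, 3 mM MgCl2, BSA and SUPERase IN, 500 nM of an in vitro-transcribed 260-nt 3′ UTR oligo pool was incubated for 1 h at 4 °C with SBP-tagged TDP-43 (5, 50 or 500 nM) captured on streptavidin beads. RNA remaining after washes was biotin-eluted, reverse transcribed, PCR-amplified and sequenced. Binding, R, is the bound-sample abundance of each oligo, normalized to mapped reads, divided by its abundance in input. Each duplicate used a separate, independent protein batch.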

TDP-43, sequence (Q13148 whole entry): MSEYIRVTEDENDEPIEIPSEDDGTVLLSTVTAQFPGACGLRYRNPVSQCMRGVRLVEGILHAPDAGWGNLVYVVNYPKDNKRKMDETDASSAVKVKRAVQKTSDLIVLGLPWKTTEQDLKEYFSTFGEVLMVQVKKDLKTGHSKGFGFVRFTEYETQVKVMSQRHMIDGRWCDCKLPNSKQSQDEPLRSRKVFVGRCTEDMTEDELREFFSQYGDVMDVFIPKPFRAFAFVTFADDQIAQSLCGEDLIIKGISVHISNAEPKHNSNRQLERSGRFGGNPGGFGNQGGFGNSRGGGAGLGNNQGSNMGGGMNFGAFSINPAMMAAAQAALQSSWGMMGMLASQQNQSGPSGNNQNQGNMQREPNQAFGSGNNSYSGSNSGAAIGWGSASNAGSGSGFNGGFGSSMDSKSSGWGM

| Binder | binding signal |
| --- | --- |
| B1 | 0.949 R (bound/input frequency ratio) |
| B2 | 0.667 R (bound/input frequency ratio) |
| B3 | 1.43 R (bound/input frequency ratio) |
| B4 | 1.36 R (bound/input frequency ratio) |
